# From PubChem
# CYP2C9 activ: CYP2C9 (human) activation | recombinant CYP2C9, luciferin-H conversion, luminescence; hits give high values; factor 1 = untreated enzyme, 0 = blocked | AID 1024 | actives 1.4% (n = 96,000) | activation factor at 5 µM | P11712;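 active = activation factor of 2 or more for CYP2C9 at a 5 µM dose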;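 also: 0 = sulfaphenazole-blocked wells and 1 = vehicle-only wells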
# CYP2C19 activ: increases human CYP2C19 enzyme activity. recombinant CYP2C19, luciferin-H EGE luminescence; hits give high values; 0 = fully inhibited enzyme, 1 = untreated enzyme. activation factor at 5 µM. 96,000 tested, under 10 active;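 active = activation factor of at least 2 at 5 µM in the primary screen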;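 also: 0 = wells with 2.5 mM tranylcypromine and 1 = vehicle-only wells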
# CYP2C9 inhib: blocks human cytochrome P450 2C9; P11712; CYP2C9 Supersomes, luciferin-H conversion, luminescence; inhibition, % at 5 µM; actives 20% (n = 96,000);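 active = blocking of liver enzyme CYP2C9 beyond about 50% at 5 µM, limit read from the data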
# PTK2B oligo ant: blocks oligomerization of human Pyk2 in cells | z-score (the deposit names both 25 µM and 10 µM) | Q293 cells, Pyk2 FERM NanoBiT luminescence; hits give low values | Q14289 | actives 0.83% (n = 99,000) | AID 1347419;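 active = Z-score of -3 or lower, scaled per plate to the spread of control and sample wells; inactive = z-score above -3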;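 also: negative z-score means lost luminescence so less FERM oligomerization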
# CYP2C19 inh: blocks human cytochrome P450 2C19; P33261; CYP2C19 Supersomes, luciferin-H EGE luminescence, 30 min; inhibition, % at 5 µM; actives 21% (n = 96,000); AID 778;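 active = CYP2C19 inhibition above a set limit at 5 µM in the primary screen, cut at about 50% in these data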;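 also: plate controls were negative control wells for no effect and 2.5 mM tranylcypromine positive control for full effect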
# An asterisk follows results filed as active; . = not tested or not shown. Sampled rows, rich in hits. Any-hit rate of the full collection: about 28%.
SMILES,CYP2C9 activ,CYP2C19 activ,CYP2C9 inhib,PTK2B oligo ant,CYP2C19 inh
Cn1nc(CC(=O)NCc2ccc(F)cc2)c2ccccc2c1=O,1,0.9,-3,.,6
O=C(NNC(=O)c1ccc(SCC2CCCO2)c([N+](=O)[O-])c1)c1ccc(Cl)c([N+](=O)[O-])c1 (stereo not drawn),0.3,0.9,74*,0.13,12
COc1ccc(S(=O)(=O)N/N=C\c2ccc3c(c2)OCO3)cc1,0.2,0.3,79*,2.9,71*
COc1ccc(-n2c(=S)[nH]c3cc(C(=O)NCc4ccco4)ccc3c2=O)cc1OC,1,1,-4,-0.08,-4
Clc1ccc(/C=N/Nc2nc(Cl)nc3ccccc23)cc1,0.8,0.9,21,-0.72,13
COc1ccc(NC(=O)CSc2nnc(Cn3cnc4ccccc43)n2C)cc1,.,.,.,1.2,.
CCn1c(C)cc(/C=C2\SC(=O)N(CC(=O)Nc3ccc(C)c(C)c3)C2=O)c1C,0.8,0.4,16,-0.35,57*
Cc1ccc(S(=O)(=O)N(C)CC(=O)N2CCOCC2)cc1,1.4,1,-36,0.16,2
COc1cccc(-n2nnnc2SCC(=O)N2CCCc3ccccc32)c1,0.8,0.5,19,0.36,52*
CCOc1ccc(NS(=O)(=O)c2ccc(NC(=S)NC(=O)CC(C)C)cc2)cc1,0,0.1,99*,0.74,90*
Cc1ccc2c(c1)N(CC(=O)NCc1cccs1)C(=O)C(C)O2 (stereo not drawn),1.2,0.5,-25,0.06,47
O=C1Cc2ccccc2N1c1c(Cl)cccc1Cl,.,.,.,0.05,.
O=C(c1cc2ccccc2o1)N1CCN=C1SCc1cccnc1,0.5,0.7,52*,1.6,30
O=C1C2CCCN2C(c2cccc(Br)c2)N1c1ccc(F)cc1 (stereo not drawn),0.9,0.8,12,.,16
CCOC(=O)CN(C(=O)CNC(=O)c1ccco1)C(C(=O)NC1CCCCC1)c1cccc(OC)c1 (stereo not drawn),0.6,0.6,39,0.36,36
CC(C)(C)n1nnnc1C(c1cccs1)N1CCN(c2ccccc2)CC1 (stereo not drawn),0.2,0.9,79*,-1.7,10
C=CCNc1nc2c3ccccc3n(C(C)=O)c2s1,0.3,0.9,68*,-0.86,6
CC(C)CC(c1nnnn1C(C)C)N1CCN(c2ccccc2)CC1 (stereo not drawn),0.3,0.8,68*,-0.63,22
Cc1cc(-n2c(C)cc(C(=O)CSc3nnc4sc5ccccc5n34)c2C)no1,0.8,0.1,16,-0.02,87*
Cc1cccc(-c2nnc3n2N=C(c2ccccc2Br)CS3)c1,0.5,0.2,52*,-1.7,85*
COC(=O)c1ccccc1NC(=S)NC(NC(=O)c1ccco1)C(Cl)(Cl)Cl (stereo not drawn),0.1,0.6,88*,1.1,42
COc1ccc(C2SCCN2S(=O)(=O)c2ccc(F)cc2)cc1OC (stereo not drawn),1.8,0.4,-82,-0.73,56*
O=C1C(C=NCc2ccco2)=C(O)c2ccccc21,0.9,0.9,15,-0.71,9
CC(NC(=O)CN1CCN(c2ncccn2)CC1)c1ccc(F)cc1 (stereo not drawn),0.1,0.6,92*,-0.35,39
Cc1ccc(Sc2ccc(/C=N/O)cc2[N+](=O)[O-])cc1,0.4,1,64*,-2.3,0
SMILES,CYP2C9 activ,CYP2C19 activ,CYP2C9 inhib,PTK2B oligo ant,CYP2C19 inh
COc1ccc(NC(=O)CSc2ccc3c4c(cccc24)C(=O)c2ccccc2-3)cc1,0.2,0.7,84*,-2,28
Cc1cc(C)c2c(N=CN(C)C)c(C(=O)N3CCN(c4ncccn4)CC3)sc2n1,0.3,0.6,69*,-0.44,37
O=[N+]([O-])c1ccc(Sc2ccc(Cl)c(Cl)c2)nc1,1,0.9,-2,0.95,6
O=C(CCn1c(=S)[nH]c2ccccc2c1=O)N1CCOCC1,1.1,0.9,-8,.,6
C/C(=N\NC(=O)c1ccccc1O)c1c(O)cc(C)oc1=O,0.4,0.6,62*,0.61,39
COCCN(CCOC)Cc1c(C)[nH]c2c(C)c(C)ccc2c1=O,0.9,0.9,14,0.76,9
O=C(CN1CCN(c2ccccc2F)CC1)c1ccc2cc[nH]c2c1,0.7,0.8,31,.,24
Cc1ccc(OC(C)C(=O)N2CCc3ccccc32)cc1 (stereo not drawn),1.1,1,-15,-1.2,2
Cc1ccccc1CS(=O)(=O)CCC(=O)NCCCN1CCN(c2ccccc2F)CC1,1,1,-4,2.1,2
CC(C)N(Cc1nc(-c2ccccc2)no1)C(=O)c1ccc(Cl)cc1,0.2,0.2,80*,.,79*
